Source: PubChem BioAssay AID1159580 (chemical genetic matrix, 2015)
Among all 5,500 compounds or so, about 2,000 (36%) were called active. Another 18% or so got no clear call; they are omitted. No stated cut-off is given here; in the data, active means normalized growth mostly below about 0.91 (no sharp cut-off); inconclusive means no clear call, values can overlap the other calls; inactive means mostly above about 0.92. The list shows a part of the results.

Assay: chemical genetic growth profiling, strain panel (AID 1159580);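 further: tested at 20 µM; growth read once vehicle control cultures reached saturation at 30 °C; 1 = growth at the plate median or of vehicle wells; lower values mean less growth of the strain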
Conditions: growth OD

Measured: normalized growth

CC1(C)O[C@@H]2CC3C4C[C@H](F)C5=CC(=O)C=CC5(C)C4C(O)CC3(C)[C@]2(C(=O)CO)O1 (some centres undefined)
inactive: S. cerevisiae deletion strains, locus YKL009W, strain mrt4, active compounds read low 0.996 | S. cerevisiae deletion strains, locus YKL068W, active compounds read low 0.992 | S. cerevisiae deletion strains, locus YKL085W, strain MDH1 (second series), active compounds read low 1.01 | S. cerevisiae deletion strains, locus YKL085W, strain MDH1, active compounds read low 1.01 | S. cerevisiae deletion strains, locus YKL160W, strain elf1, active compounds read low 0.967 | S. cerevisiae deletion strains, locus YKL190W, strain CNB1, active compounds read low 1.01 | S. cerevisiae deletion strains, locus YKR001C, strain vps1, active compounds read low 1.01 | S. cerevisiae deletion strains, locus YKR026C, strain gcn3, active compounds read low 0.988 | S. cerevisiae deletion strains, locus YKR091W, strain srl3, active compounds read low 0.985 | S. cerevisiae deletion strains, locus YLL001W, strain dnm1, active compounds read low 0.978 | S. cerevisiae deletion strains, locus YLL026W, active compounds read low 1.02 | S. cerevisiae deletion strains, locus YLL041C, strain sdh2, active compounds read low 0.981 | S. cerevisiae deletion strains, locus YLR027C, strain aat2, active compounds read low 0.992 | S. cerevisiae deletion strains, locus YLR039C, strain RIC1, active compounds read low 0.995 | S. cerevisiae deletion strains, locus YLR058C, strain SHM2, active compounds read low 1.02 | S. cerevisiae deletion strains, locus YLR102C, strain apc9, active compounds read low 0.981 | S. cerevisiae deletion strains, locus YLR113W, strain HOG1, active compounds read low 1.04 | S. cerevisiae deletion strains, locus YLR221C, strain rsa3, active compounds read low 1.02 | S. cerevisiae deletion strains, locus YLR258W, strain gsy2, active compounds read low 0.984 | S. cerevisiae deletion strains, locus YLR262C, strain YPT6 (second series), active compounds read low 0.969 | S. cerevisiae deletion strains, locus YLR262C, strain YPT6, active compounds read low 1 | S. cerevisiae deletion strains, locus YLR268W, strain sec22, active compounds read low 1.01 | S. cerevisiae deletion strains, locus YLR320W, strain mms22, active compounds read low 0.981 | S. cerevisiae deletion strains, locus YLR330W, strain CHS5, active compounds read low 1.02 | S. cerevisiae deletion strains, locus YLR342W, strain FKS1 (second series), active compounds read low 1 | S. cerevisiae deletion strains, locus YLR342W, strain FKS1, active compounds read low 0.978 | S. cerevisiae deletion strains, locus YLR357W, strain rsc2, active compounds read low 0.933 | S. cerevisiae deletion strains, locus YLR370C, strain arc18, active compounds read low 0.981 | S. cerevisiae deletion strains, locus YLR371W, strain rom2, active compounds read low 0.988 | S. cerevisiae deletion strains, locus YLR384C, strain iki3, active compounds read low 0.992 | S. cerevisiae deletion strains, locus YLR418C, strain cdc73, active compounds read low 0.977 | S. cerevisiae deletion strains, locus YML016C, strain PPZ1, active compounds read low 1.02 | S. cerevisiae deletion strains, locus YML032C, strain rad52, active compounds read low 0.979 | S. cerevisiae deletion strains, locus YML120C, strain ndi1, active compounds read low 1 | S. cerevisiae deletion strains, locus YML124C, strain tub3, active compounds read low 0.992 | S. cerevisiae deletion strains, locus YMR058W, strain fet3, active compounds read low 1.01 | S. cerevisiae deletion strains, locus YMR078C, strain ctf18, active compounds read low 1 | S. cerevisiae deletion strains, locus YMR125W, strain sto1, active compounds read low 0.979 | S. cerevisiae deletion strains, locus YMR129W, active compounds read low 1.01 | S. cerevisiae deletion strains, locus YMR205C, strain PFK2, active compounds read low 0.981 | S. cerevisiae deletion strains, locus YMR223W, strain ubp8, active compounds read low 0.996 | S. cerevisiae deletion strains, locus YMR231W, strain pep5, active compounds read low 0.978 | S. cerevisiae deletion strains, locus YMR263W, strain SAP30, active compounds read low 1.02 | S. cerevisiae deletion strains, locus YMR307W, strain GAS1, active compounds read low 1.07 | S. cerevisiae deletion strains, locus YNL067W, strain RPL9B, active compounds read low 1.03 | S. cerevisiae deletion strains, locus YNL071W, strain lat1, active compounds read low 0.987 | S. cerevisiae deletion strains, locus YNL153C, strain GIM3, active compounds read low 1.03 | S. cerevisiae deletion strains, locus YNL183C, strain NPR1, active compounds read low 0.953 | S. cerevisiae deletion strains, locus YNL209W, strain ssb2, active compounds read low 0.974 | S. cerevisiae deletion strains, locus YNL233W, strain BNI4, active compounds read low 1.02 | S. cerevisiae deletion strains, locus YNL248C, strain rpa49, active compounds read low 0.927 | S. cerevisiae deletion strains, locus YNL250W, strain rad50, active compounds read low 0.993 | S. cerevisiae deletion strains, locus YNL271C, strain bni1, active compounds read low 0.97 | S. cerevisiae deletion strains, locus YNL298W, strain CLA4, active compounds read low 0.988 | S. cerevisiae deletion strains, locus YNL307C, strain MCK1, active compounds read low 0.98 | S. cerevisiae deletion strains, locus YNL322C, strain KRE1 (second series), active compounds read low 0.963 | S. cerevisiae deletion strains, locus YNL322C, strain KRE1, active compounds read low 1.01 | S. cerevisiae deletion strains, locus YNR049C, strain mso1, active compounds read low 0.974 | S. cerevisiae deletion strains, locus YNR052C, strain pop2, active compounds read low 0.993 | S. cerevisiae deletion strains, locus YOL006C, strain TOP1, active compounds read low 1.01 | S. cerevisiae deletion strains, locus YOL012C, strain htz1 0.907 | S. cerevisiae deletion strains, locus YOL147C, strain pex11, active compounds read low 0.992 | S. cerevisiae deletion strains, locus YOR001W, strain rrp6, active compounds read low 1.01 | S. cerevisiae deletion strains, locus YOR061W, strain CKA2, active compounds read low 1.02 | S. cerevisiae deletion strains, locus YOR069W, strain VPS5, active compounds read low 1.01 | S. cerevisiae deletion strains, locus YOR070C, strain gyp1, active compounds read low 0.984 | S. cerevisiae deletion strains, locus YOR080W, strain dia2, active compounds read low 0.977 | S. cerevisiae deletion strains, locus YOR083W, strain WHI5, active compounds read low 0.918 | S. cerevisiae deletion strains, locus YOR106W, strain vam3, active compounds read low 0.976 | S. cerevisiae deletion strains, locus YOR136W, strain idh2, active compounds read low 0.994 | S. cerevisiae deletion strains, locus YOR144C, strain elg1, active compounds read low 0.984 | S. cerevisiae deletion strains, locus YOR184W, strain ser1, active compounds read low 0.982 | S. cerevisiae deletion strains, locus YOR231W, strain MKK1, active compounds read low 1.02 | S. cerevisiae deletion strains, locus YOR265W, strain rbl2, active compounds read low 1.01 | S. cerevisiae deletion strains, locus YOR270C, strain vph1, active compounds read low 0.955 | S. cerevisiae deletion strains, locus YOR290C, strain snf2, active compounds read low 0.964 | S. cerevisiae deletion strains, locus YOR316C, strain cot1, active compounds read low 0.983 | S. cerevisiae deletion strains, locus YPL051W, strain arl3, active compounds read low 0.981 | S. cerevisiae deletion strains, locus YPL055C, strain LGE1, active compounds read low 1.04 | S. cerevisiae deletion strains, locus YPL078C, strain atp4, active compounds read low 0.977 | S. cerevisiae deletion strains, locus YPL106C, strain sse1, active compounds read low 0.95 | S. cerevisiae deletion strains, locus YPL240C, strain hsp82, active compounds read low 0.992 | S. cerevisiae deletion strains, locus YPL256C, strain CLN2, active compounds read low 1.03 | S. cerevisiae deletion strains, locus YPR119W, strain clb2, active compounds read low 0.987 | S. cerevisiae deletion strains, locus YPR141C, strain kar3, active compounds read low 0.996 | S. cerevisiae deletion strains, locus YPR163C, strain tif3, active compounds read low 0.988 | S. cerevisiae deletion strains, locus YPR167C, strain met16, active compounds read low 0.987 | S. cerevisiae deletion strains, strain wtn01, active compounds read low 0.984 | S. cerevisiae strains, strain wild type, active compounds read low 1.02
